In PubChem BioAssay AID651717 (Broad Institute, 2012):
In all, about 1,200 compounds went through this assay and about 950 (79%) were called active.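 Rule for the calls: active = signal rises and fitted curve reaches 40% activity at or below the top valid tested dose, in every replicate test; inconclusive = replicate tests give mixed calls; inactive = the rest, including activity in the opposite direction.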 So high a share suggests a set chosen from earlier hits. Not all results are given here. Measured potencies and affinities stand elsewhere.

test: compounds raising Bmi1 reporter signal – mouse embryonic stem cells, luciferase, cherry-pick, esBAF inhibitor project, dose response (AID 651717); conditions: mESC Bmi1-luciferase reporter, firefly/renilla ratio, 24 h, hits give high values; at 35 µM unless noted;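 note: luciferase knocked into Bmi1 locus with EF-1a renilla as cell number control; rising ratio signals esBAF inhibition which derepresses Bmi1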

Question: Which max activity does the source give for C[C@H](CO)N1C[C@H](C)[C@@H](CN(C)C(=O)Nc2ccc(F)cc2)OCCCC[C@H](C)Oc2ccc(NC(=O)Nc3ccc4c(c3)OCO4)cc2C1=O here?
Answer: 15.2% [at 8 µM] (inactive)

Question: With Cc1ccc(C(=O)Nc2nc(=O)n(C(=O)c3ccccc3C)s2)cc1 as the molecule, how does the max activity read?
Answer: 38.3% [at 16 µM] (inactive)

Question: For CC(C)c1ccc(NC(=O)C(c2ccccc2)N2CC(=O)Nc3ccccc32)cc1 (stereo unspecified), which max activity is on record?
Answer: 10.6% (inactive)

Question: Which max activity does the source give for Cc1ccc(-n2nc(C(=O)c3ccccc3)n3c(=O)cc(-c4ccccc4)nc23)cc1 here?
Answer: 5.74% [at 16 µM] (inactive)

Question: With C[C@@H]1CN([C@@H](C)CO)C(=O)c2cc(NC(=O)Nc3ccc4c(c3)OCO4)ccc2O[C@@H](C)CCCCO[C@@H]1CN(C)C(=O)Nc1ccc2c(c1)OCO2 as the molecule, how does the max activity read?
Answer: 18.2% (inactive)

Question: Which max activity does the source give for C[C@H](CO)N1C[C@H](C)[C@@H](CN(C)C(=O)Nc2ccc3c(c2)OCO3)OCCCC[C@H](C)Oc2ccc(NC(=O)Nc3ccc4c(c3)OCO4)cc2C1=O here?
Answer: 12.8% (inactive)

Question: With C[C@@H]1CCCCO[C@@H](CN(C)C(=O)Nc2ccc3c(c2)OCO3)[C@H](C)CN([C@H](C)CO)C(=O)c2cc(NC(=O)Nc3ccc4c(c3)OCO4)ccc2O1 as the molecule, how does the max activity read?
Answer: 17.2% [at 16 µM] (inactive)

Question: For C[C@@H]1CN([C@@H](C)CO)C(=O)c2cc(NC(=O)Nc3ccc4c(c3)OCO4)ccc2O[C@H]1CN(C)C(=O)Nc1ccc(C(F)(F)F)cc1, which max activity is on record?
Answer: -14.9% (inactive)

Question: For O=C(CCCc1ccccc1)Nc1ccccc1C(F)(F)F, which max activity is on record?
Answer: 21.6% (inactive)

Question: Which max activity does the source give for C[C@@H]1CN([C@@H](C)CO)C(=O)c2cc(NC(=O)Nc3ccc4c(c3)OCO4)ccc2O[C@@H](C)CCCCO[C@H]1CN(C)C(=O)Nc1ccccc1 here?
Answer: 33.3% (inactive)

Question: Which max activity does the source give for C[C@@H]1CCCCO[C@H](CN(C)C(=O)Nc2ccc(F)cc2)[C@H](C)CN([C@@H](C)CO)C(=O)c2cc(NC(=O)Nc3ccc4c(c3)OCO4)ccc2O1 here?
Answer: 7.08% [at 1 µM] (inactive)

Question: For O=S(=O)(c1cccs1)N1CN(Cc2ccc(Cl)cc2)c2nc3ccccc3nc21, which max activity is on record?
Answer: -33.7% (inactive)

Question: Which max activity does the source give for COc1ccc(-c2nn(-c3ccccc3)cc2/C=C(\CC(=O)O)c2nc3ccccc3s2)cc1OC here?
Answer: 26.9% (inactive)

Question: With C[C@@H]1CCCCO[C@@H](CN(C)S(=O)(=O)c2cn(C)cn2)[C@H](C)CN([C@H](C)CO)C(=O)c2cc(NC(=O)Nc3ccc4c(c3)OCO4)ccc2O1 as the molecule, how does the max activity read?
Answer: -9.02% [at 2.1 µM] (inactive)

Question: Which max activity does the source give for CN(c1ccc(O)cc1)S(=O)(=O)c1ccc2ccccc2c1 here?
Answer: 14.3% [at 8 µM] (inactive)

Question: For CCCN(Cc1ccc(C)cc1)C(=O)c1ccc(CNS(=O)(=O)c2ccc(C(C)=O)cc2)cc1, which max activity is on record?
Answer: 33.1% [at 16 µM] (inactive)

Question: With COc1cccc(CN(C(=O)c2cc3ccccc3oc2=O)C2CC2)c1 as the molecule, how does the max activity read?
Answer: 35% [at 8 µM] (inactive)

Question: Which max activity does the source give for O=C1NC[C@H](c2ccccc2)OC(=O)[C@@H](Cc2ccc(F)cc2)C/C=C\C[C@H]1CC(=O)N(CCO)Cc1ccccc1 here?
Answer: 25.5% (inactive)

Question: Which max activity does the source give for COC(=O)c1ccc2c(=O)n(CC3CCCO3)c(SCC(=O)Nc3ccccc3Cl)nc2c1 (stereo unspecified) here?
Answer: 24.8% [at 8 µM] (inactive)

Question: For C[C@@H]1CCCCO[C@@H](CN(C)C(=O)Nc2cccc3ccccc23)[C@H](C)CN([C@H](C)CO)C(=O)c2cc(NC(=O)C3CCCCC3)ccc2O1, which max activity is on record?
Answer: 28.2% [at 16 µM] (inactive)

Question: Which max activity does the source give for COc1ccc(CNC(=O)N(C)C[C@@H]2OCc3ccccc3-c3c(n(C)c4ccccc34)C(=O)N([C@H](C)CO)C[C@@H]2C)cc1 here?
Answer: -26.4% [at 30 µM] (inactive)

Question: With COc1ccc(-c2cc(C(=O)N3CCCCCC3)no2)cc1OC as the molecule, how does the max activity read?
Answer: 32.3% (inactive)

Question: For CS(=O)(=O)NN1C(=O)c2ccccc2NC1c1cc2ccccc2nc1Cl (stereo unspecified), which max activity is on record?
Answer: 18.4% (inactive)

Question: Which max activity does the source give for COc1ccc(C(=O)O/N=C(\N)c2ccc(OC)c(OC)c2)c(OC)c1 here?
Answer: 34.8% (inactive)

Question: With O=C(NCC[C@@H]1CC[C@H](NC(=O)Nc2cc(F)ccc2F)[C@H](CO)O1)Nc1ccc(Cl)cc1 as the molecule, how does the max activity read?
Answer: 29.7% (inactive)

Question: With O=C(NCC[C@@H]1CC[C@@H](NC(=O)Nc2cc(F)ccc2F)[C@H](CO)O1)Nc1ccc(Cl)cc1 as the molecule, how does the max activity read?
Answer: -11.9% [at 16 µM] (inactive)

Question: For C[C@@H]1CN([C@H](C)CO)C(=O)c2c(c3ccccc3n2C)-c2ccccc2CO[C@H]1CN(C)C(=O)Nc1ccc2c(c1)OCO2, which max activity is on record?
Answer: -14.5% (inactive)

Question: For CC(C)c1ccc(NC(=O)c2ccccc2NC(=O)C2CCCCC2C(=O)O)cc1 (stereo unspecified), which max activity is on record?
Answer: 41% (inactive)

Question: For Cc1cccc(NC2SC(=O)N(c3ccccc3)C2=O)c1 (stereo unspecified), which max activity is on record?
Answer: 37.5% (inactive)

Question: With O=C(/C=C/NNC(=O)c1ccccc1O)c1ccccc1 as the molecule, how does the max activity read?
Answer: 4.98% [at 4.2 µM] (inactive)

Question: With CCn1c(CCNC(=O)c2cccs2)nnc1SCC(=O)Nc1nc(-c2ccccc2)cs1 as the molecule, how does the max activity read?
Answer: 32.7% (inactive)

Question: For C[C@@H]1CCCCO[C@@H](CN(C)C(=O)Nc2ccccc2)[C@@H](C)CN([C@@H](C)CO)C(=O)c2cc(NC(=O)Nc3ccc4c(c3)OCO4)ccc2O1, which max activity is on record?
Answer: 13.1% [at 16 µM] (inactive)

Question: Which max activity does the source give for C[C@@H]1CCCCO[C@@H](CN(C)C(=O)Nc2cccc3ccccc23)[C@H](C)CN([C@H](C)CO)C(=O)c2cc(NC(=O)Cc3ccccc3)ccc2O1 here?
Answer: -4.4% [at 2.1 µM] (inactive)

Question: Which max activity does the source give for Brc1ccc(N=C/C=C/C=C/Nc2ccc(Br)cc2)cc1 here?
Answer: 9.66% [at 4.2 µM] (inactive)

Question: With C[C@H](CO)N1C[C@H](C)[C@@H](CN(C)S(=O)(=O)c2cccs2)Oc2c(NC(=O)Nc3ccc4c(c3)OCO4)cccc2C1=O as the molecule, how does the max activity read?
Answer: -24.2% (inactive)

Question: For COc1cccc(-c2cnc(C(O)c3ccc(F)cc3)[nH]2)c1 (stereo unspecified), which max activity is on record?
Answer: 32% [at 8 µM] (inactive)

Question: Which max activity does the source give for CCc1ccc(C(O)c2ncc(-c3cccc(F)c3)[nH]2)cc1 (stereo unspecified) here?
Answer: -31.3% (inactive)

Question: Which max activity does the source give for OC(c1ccccc1)c1ncc(-c2ccccc2F)[nH]1 (stereo unspecified) here?
Answer: -21.5% (inactive)

Question: For Cc1ccc(S(=O)(=O)N2CCOCC2)cc1C(=O)Nc1ccc(-c2cn3ccsc3n2)cc1, which max activity is on record?
Answer: -8.19% (inactive)

Question: With CC(C)c1ccc(Nc2ncc3c(n2)CCN(C(=O)Nc2ccc(F)c(Cl)c2)C3)cc1 as the molecule, how does the max activity read?
Answer: 20.6% (inactive)

Question: Which max activity does the source give for N#Cc1cccc(NC(=O)c2cc(C3CCCCN3S(=O)(=O)c3cccc4cccnc34)on2)c1 (stereo unspecified) here?
Answer: -16.3% (inactive)
